Among all 62,000 compounds or so, about 80 (0.1%) were called active. No rule for the calls is given here. The list is a sample of the results. Results with a measured potency or affinity are listed apart.
Molecular target: Ephrin type-A receptor 4 (Mus musculus) (UniProt Q03137)
Assay: inhibitors of EphA4 binding to KYL peptide, primary screen, biochemical, colorimetric, mouse EphA4 (AID 689)
Details: EphA4-AP binding to KYL peptide, pNPP A405, at 10 µM, hits give high values

Ephrin type-A receptor 4 (Mus musculus), sequence (Q03137 whole entry, looked up): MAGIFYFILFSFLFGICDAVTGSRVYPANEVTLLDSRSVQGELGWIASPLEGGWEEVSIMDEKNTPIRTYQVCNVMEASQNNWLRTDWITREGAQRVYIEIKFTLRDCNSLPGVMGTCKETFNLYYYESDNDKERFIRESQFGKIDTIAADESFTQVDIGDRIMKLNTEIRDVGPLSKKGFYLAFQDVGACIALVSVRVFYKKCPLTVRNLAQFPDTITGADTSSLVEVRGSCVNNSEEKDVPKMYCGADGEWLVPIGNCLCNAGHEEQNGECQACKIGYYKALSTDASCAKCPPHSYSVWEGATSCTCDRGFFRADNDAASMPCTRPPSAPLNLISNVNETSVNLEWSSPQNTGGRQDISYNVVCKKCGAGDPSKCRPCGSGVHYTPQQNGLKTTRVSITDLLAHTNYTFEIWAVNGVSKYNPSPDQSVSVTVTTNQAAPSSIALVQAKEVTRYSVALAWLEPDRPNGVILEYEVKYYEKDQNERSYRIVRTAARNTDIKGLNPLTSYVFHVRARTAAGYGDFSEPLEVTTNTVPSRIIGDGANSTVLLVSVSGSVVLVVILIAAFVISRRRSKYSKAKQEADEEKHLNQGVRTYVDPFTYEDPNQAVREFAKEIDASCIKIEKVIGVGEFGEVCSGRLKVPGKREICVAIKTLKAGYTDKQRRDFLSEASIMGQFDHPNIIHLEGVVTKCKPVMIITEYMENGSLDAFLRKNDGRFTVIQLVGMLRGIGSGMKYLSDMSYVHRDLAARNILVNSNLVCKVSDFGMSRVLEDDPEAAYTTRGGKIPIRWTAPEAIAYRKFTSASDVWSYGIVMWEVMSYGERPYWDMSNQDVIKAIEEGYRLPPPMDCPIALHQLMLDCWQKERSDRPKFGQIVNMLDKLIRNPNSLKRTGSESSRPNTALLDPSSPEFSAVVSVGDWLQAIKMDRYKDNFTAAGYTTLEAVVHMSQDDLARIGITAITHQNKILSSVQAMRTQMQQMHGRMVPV

inhibition, inactive:
Cc1cc(C)n2nc(SC3CCCCN(C(=O)c4ccc(F)cc4)C3=O)nc2n1 (configuration not stated) -9.7%
Cc1nn2cc(-c3ccccc3)nc2s1 -24.1%
c1ccc(-c2cn3nc4c(nc3n2)CCCC4)cc1 5.2%
Cc1cc(=O)[nH]c(SCCOc2ccccc2C)n1 -0.8% [this sample at 5 µg/mL]
CC1CC(C)CN(C(=O)CSc2nnc(-c3ccc(F)cc3)o2)C1 (configuration not stated) 8.1%
Cc1ccc(C(=O)N/C(=C\c2ccc([N+](=O)[O-])cc2)C(=O)NCCc2ccccc2)cc1 1.8%
Cc1ccc(NC(=O)/C(=C\c2ccc([N+](=O)[O-])cc2)NC(=O)c2ccccc2)cc1 -12.9%
COc1ccc(NC(=O)/C=C/c2ccccc2Cl)c([N+](=O)[O-])c1 -10.9% [this sample at 5 µg/mL]
CC1=N/C(=C\c2ccc([N+](=O)[O-])cc2)C(=O)N1c1ccc(Br)c(C)c1 40.9%
CC1=N/C(=C\c2ccc([N+](=O)[O-])cc2)C(=O)N1c1ccc(Cl)cc1 22.2%
O=C(COc1ccccc1)Nc1ccc(S(=O)(=O)N2CCOCC2)cc1 5.4%
C=C(C)Cn1c(COc2ccccc2)nnc1SCC(=O)O 1.1%
O=C(/C(=C/c1ccccc1[N+](=O)[O-])c1nc2ccccc2[nH]1)c1ccccc1 9% [this sample at 5 µg/mL]
O=C1NC(=O)N(c2ccc(Cl)cc2)C(=O)/C1=C/c1ccc(-c2ccc(Cl)c(C(=O)O)c2)o1 -6.4% [this sample at 5 µg/mL]
CN1C(=O)C(=Cc2ccc(-c3ccc(Cl)c(C(=O)O)c3)o2)C(=O)N(C)C1=O 12.8% [this sample at 5 µg/mL]
CCOC(=O)c1cc(-c2ccc(C=C3C(=O)N(C)C(=O)N(C)C3=O)o2)ccc1Cl 11% [this sample at 5 µg/mL]
Cc1ccc(N2C(=O)/C(=C\c3ccc(-c4ccc(Cl)c(C(=O)O)c4)o3)C(=O)NC2=S)cc1 -13.7% [this sample at 5 µg/mL]
COc1ccc(/C=C/C(=O)Nc2cccc([N+](=O)[O-])c2)cc1Br 1.9% [this sample at 5 µg/mL]
COC(=O)c1cccc(NC(=O)COC(=O)CSc2nc(C)cc(C)n2)c1 -9.9%
Cn1c(SCCOc2ccc(Cl)cc2)nnc1-c1ccncc1 13%
Cc1ccc(CNc2oc(C)nc2C#N)cc1 -0.9%
O=C(NCCOc1ccccc1F)c1cccc2ccccc12 -0.6% [this sample at 5 µg/mL]
COC(=O)c1ccc(Cn2cnc3c(cnn3-c3ccc(F)cc3)c2=O)o1 9.4%
CCOc1ccc(NC(=O)CSc2nc(C)c3c(c2C#N)CCCC3)cc1 -14.6%
Cc1ccc(/C=C/C2=Cc3c(sc(NC(=O)CSc4n[nH]c(N)n4)c3C#N)C(C)(C)C2)o1 44.8%
Cc1ccc(OCc2nnc(SCC(=O)Nc3sc(C)c(C)c3C#N)n2C)cc1 -5.2%
Cc1sc(NC(=O)CSc2nnc(C)c(=O)[nH]2)c(C#N)c1C -25.1%
COc1cc(C2N(c3ccc(Cl)c(Cl)c3)C(=O)C3CCCN32)cc(OC)c1OC (configuration not stated) -1.5%
O=C(NC1CCCCCCC1)C1CCCN(S(=O)(=O)c2cnc[nH]2)C1 (configuration not stated) -3.1%
COc1ccc(C)cc1NC(=O)C1CC(=O)N(Cc2ccco2)C1 (configuration not stated) -16.4%
O=C1CCCC2=C1C(c1ccco1)Nc1ccc(C(=O)c3ccccc3)cc1N2 (configuration not stated) -4.7%
O=C1CCCC2=C1C(c1cccs1)Nc1ccc3ncccc3c12 (configuration not stated) -5.1%
CC1(C)N=C(c2ccc(Cl)cc2Cl)C(=O)N1 -8.8%
CCOc1ccccc1NC(=S)N1CCC(NC(=O)NC23CC4CC(CC(C4)C2)C3)CC1 -4.6%
O=C(c1ccc2c(c1)OCO2)N1CCC(CN2C(=O)c3cccc4cccc(c34)C2=O)CC1 -13.5% [this sample at 5 µg/mL]
Cc1ccc2nc(NC3=NCN(Cc4ccccc4)CN3)nc(C)c2c1 1.1%
CN1C(=O)/C(=C2\SC(=S)N(CC3CCCO3)C2=O)c2ccccc21 (configuration not stated) -3.2%
O=C1/C(=C\c2ccc(-c3ccccc3Cl)o2)SC(=S)N1Cc1ccccc1 18.2% [this sample at 5 µg/mL]
Cc1ccccc1OCC(=O)Nc1ccc2c(c1)Cc1ccccc1-2 -9.2%
Cc1c(NC(=O)CC(=O)Nc2c(C)n(C)n(-c3ccccc3)c2=O)c(=O)n(-c2ccccc2)n1C 0.3%
Cc1c(NC(=S)N/N=C/c2ccc(O)cc2)c(=O)n(-c2ccccc2)n1C -1.6%
COc1ccccc1-c1nnc2n1N=C(c1ccc(O)c(O)c1)CS2 -9.2%
COc1cc(/C=c2\sc3nc4ccccc4n3c2=O)ccc1OCCOc1ccccc1 -2.3% [this sample at 5 µg/mL]
COc1cc(/C=c2\sc3nc4ccccc4n3c2=O)ccc1OS(=O)(=O)c1ccccc1 10.7% [this sample at 5 µg/mL]
COCCNC(=O)CN(C(=O)CCC(=O)Nc1nccs1)c1ccccc1OC -10.3%
CN1/C(=C\C=[N+](C)c2ccccc2)C(C)(C)c2ccccc21 -36.4%
CCN1C(=O)/C(=C\c2cccc(C)c2)SC1=S -1.5% [this sample at 5 µg/mL]
CCN1C(=O)/C(=C/C=C2/SCCN2C)SC1=S -7.6%
CN1/C(=C\C=Nc2ccccc2)C(C)(C)c2ccccc21 4%
COc1ccc(C(=O)NCCCn2ccnc2)cc1 3%
O=C(Nc1ccccc1)N1CCC(C(=O)N2CCN(S(=O)(=O)c3cccc(F)c3)CC2)CC1 -6.6%
COc1ccc(OC)c(NC(=O)CN(c2ccccc2)S(=O)(=O)c2ccccc2[N+](=O)[O-])c1 -12.2% [this sample at 5 µg/mL]
